Measurements: PubChem BioAssay AID1159580 (chemical genetic matrix, 2015)
Where “and” joins values, the source holds several entries; their conditions need not be identical. Identical values can stand only once. The campaign covered roughly 5,500 compounds. About 2,000 (36%) were called active. Another 18% or so got no clear call; they are omitted. No stated cut-off is given here; in the data, active means normalized growth mostly below about 0.91 (no sharp cut-off); inconclusive means no clear call, values can overlap the other calls; inactive means mostly above about 0.92. The list shows a part of the results.

Assay: chemical genetic growth profiling, strain panel (AID 1159580);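 further: tested at 20 µM; growth read once vehicle control cultures reached saturation at 30 °C; 1 = growth at the plate median or of vehicle wells; lower values mean less growth of the strain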
Details: S. cerevisiae deletion strains, growth OD
[1] = locus YAL013W, strain DEP1, hits give low values
[2] = locus YBR229C, strain ROT2, hits give low values
[3] = locus YDL101C, strain DUN1, hits give low values
[4] = locus YDL134C, strain PPH21, hits give low values
[5] = locus YEL061C, strain CIN8, hits give low values
[6] = locus YGR078C, strain PAC10, hits give low values
[7] = locus YHR030C, strain SLT2, hits give low values
[8] = locus YJR043C, strain POL32, hits give low values
[9] = locus YLR039C, strain RIC1, hits give low values
[10] = locus YLR262C, strain YPT6, hits give low values
[11] = locus YNL322C, strain KRE1, hits give low values
[12] = locus YPL055C, strain LGE1, hits give low values
[13] = locus YPL241C, strain CIN2, hits give low values

Measured: normalized growth

N#Cc1c(Cl)cccc1N1CCCC1
active: [1] 0.877 | [3] 0.87 | [5] 0.891 | [6] 0.851 | [7] 0.615 | locus YHR087W, strain rtc3, hits give low values 0.886 | [8] 0.861 | locus YJR075W, strain HOC1, hits give low values 0.801 | [9] 0.576 | [10] 0.567 | locus YML094W, strain GIM5, hits give low values 0.779 | locus YMR219W, strain ESC1, hits give low values 0.931 | locus YNL153C, strain GIM3, hits give low values 0.833 | locus YNL298W, strain CLA4 (second series), hits give low values 0.762 | [11] 0.929 | locus YNR030W, strain Alg12, hits give low values 0.83 | locus YOL006C, strain TOP1, hits give low values 0.473 | [12] 0.776 | [13] 0.815
inactive: [2] 0.935 | [4] 0.98 | locus YDR150W, strain NUM1, hits give low values 0.85 | locus YLR058C, strain SHM2 (second series), hits give low values 0.952 | locus YLR085C, strain ARP6, hits give low values 0.791 | locus YMR263W, strain SAP30, hits give low values 0.915 | locus YNL128W, strain TEP1, hits give low values 0.922 | locus YPR135W, strain CTF4, hits give low values 0.769

CC1(C)[C@@H]2CC[C@@]1(C)C(=O)C2
inactive: [1] 0.962 | locus YAL021C, strain ccr4, hits give low values 0.97 | locus YAL026C, strain drs2, hits give low values 1.03 | locus YAL030W, strain snc1, hits give low values 1.02 | locus YBL061C, strain skt5, hits give low values 1.02 | locus YBR009C, strain hhf1, hits give low values 1.01 | locus YBR021W, strain FUR4, hits give low values 1 | locus YBR023C, strain chs3, hits give low values 1.01 | locus YBR171W, strain sec66, hits give low values 1.02 | [2] 0.99 | locus YBR231C, strain swc5, hits give low values 1.01 | locus YBR279W, strain paf1, hits give low values 0.993 | locus YCL011C, strain gbp2, hits give low values 1 | locus YCL016C, strain dcc1, hits give low values 0.987 | locus YCL029C, strain bik1, hits give low values 1 | locus YCL061C, strain MRC1, hits give low values 1.02 | locus YCL069W, strain vba3, hits give low values 1.02 | locus YCR088W, strain abp1, hits give low values 1.01 | locus YDL005C, strain med2, hits give low values 1.01 | locus YDL035C, strain GPR1, hits give low values 1.01 | locus YDL040C, strain nat1, hits give low values 1 | locus YDL074C, strain BRE1, hits give low values 1.02 | [3] 1 | [4] 0.994 | locus YDL185W, strain tfp1, hits give low values 1 | locus YDL192W, strain arf1, hits give low values 1 | locus YDR001C, strain nth1, hits give low values 1.01 | locus YDR069C, strain doa4, hits give low values 1.02 | locus YDR101C, strain arx1, hits give low values 0.995 | locus YDR137W, strain rgp1, hits give low values 1.02 | locus YDR159W, strain sac3, hits give low values 1.06 | locus YDR162C, strain NBP2, hits give low values 1.01 | locus YDR195W, strain ref2 0.972 | locus YDR297W, strain sur2, hits give low values 1.02 | locus YDR318W, strain mcm21, hits give low values 0.996 | locus YDR334W, strain swr1, hits give low values 1.01 | locus YDR335W, strain msn5, hits give low values 0.993 | locus YDR388W, hits give low values 1.01 | locus YDR392W, strain spt3, hits give low values 0.902 | locus YDR502C, strain sam2, hits give low values 0.995 | locus YEL003W, strain gim4, hits give low values 1.01 | locus YEL037C, strain rad23, hits give low values 1 | locus YEL061C, strain CIN8 (second series), hits give low values 1 | [5] 1 | locus YER015W, strain faa2, hits give low values 1.01 | locus YER016W, strain bim1, hits give low values 1.01 | locus YER110C, hits give low values 1.01 | locus YER111C, strain swi4, hits give low values 1.01 | locus YER155C, strain BEM2 (second series), hits give low values 1.02 | locus YER155C, strain BEM2, hits give low values 0.982 | locus YER167W, strain BCK2, hits give low values 0.992 | locus YFR010W, strain ubp6, hits give low values 1.02 | locus YGL078C, strain dbp3, hits give low values 0.996 | locus YGL086W, strain mad1, hits give low values 0.995 | locus YGL167C, strain pmr1, hits give low values 1.01 | locus YGL173C, strain kem1, hits give low values 1.03 | locus YGL227W, strain vid30, hits give low values 1.01 | locus YGL240W, strain doc1, hits give low values 1.01 | locus YGL248W, strain PDE1, hits give low values 0.99 | locus YGL253W, strain hxk2, hits give low values 1.02 | [6] 1.01 | locus YGR135W, strain pre9, hits give low values 0.996 | locus YGR252W, strain gcn5, hits give low values 0.937 | locus YHR013C, strain ard1, hits give low values 0.991 | locus YHR027C, strain rpn1, hits give low values 1.02 | [7] 1 and 1.03 | locus YHR079C, strain IRE1 (second series), hits give low values 0.997 | locus YHR079C, strain IRE1, hits give low values 1.05 | locus YHR094C, strain hxt1, hits give low values 1 | locus YHR129C, strain ARP1, hits give low values 1 | locus YHR142W, strain chs7, hits give low values 0.989 | locus YHR200W, strain rpn10, hits give low values 1 | locus YIL066C, strain RNR3, hits give low values 1.03 | locus YIL073C, strain SPO22, hits give low values 1.02 | locus YIL125W, strain kgd1, hits give low values 1 | locus YIR030C, strain dcg1, hits give low values 0.996 | locus YJL092W, strain hpr5, hits give low values 1.01 | locus YJL095W, strain BCK1 (second series), hits give low values 1.01 | locus YJL095W, strain BCK1, hits give low values 1.02 and 1.05 | locus YJL115W, strain asf1, hits give low values 1.01 | locus YJL129C, strain trk1, hits give low values 1.03 | locus YJL134W, strain LCB3, hits give low values 0.995 | locus YJL154C, strain vps35, hits give low values 1.01 | locus YJL164C, strain tpk1, hits give low values 0.98 | locus YJL166W, strain qcr8, hits give low values 1.03 | locus YJL168C, strain set2, hits give low values 1.01 | locus YJL187C, strain SWE1 (second series), hits give low values 1.01 | locus YJL187C, strain SWE1, hits give low values 1 | [8] 1.01 | locus YJR066W, strain TOR1, hits give low values 0.973 | locus YKL009W, strain mrt4, hits give low values 0.987 | locus YKL068W, hits give low values 0.992 | locus YKL085W, strain MDH1 (second series), hits give low values 1.01 | locus YKL085W, strain MDH1, hits give low values 1.01 | locus YKL160W, strain elf1, hits give low values 0.976 | locus YKR001C, strain vps1, hits give low values 0.992 | locus YKR026C, strain gcn3, hits give low values 1.01 | locus YKR091W, strain srl3, hits give low values 0.996 | locus YLL001W, strain dnm1, hits give low values 0.962 | locus YLL026W, hits give low values 1.01 | locus YLL041C, strain sdh2, hits give low values 1.01 | locus YLR027C, strain aat2, hits give low values 1.01 | [9] 1.03 | locus YLR058C, strain SHM2, hits give low values 1 | locus YLR102C, strain apc9, hits give low values 0.992 | locus YLR113W, strain HOG1, hits give low values 1.05 | locus YLR221C, strain rsa3, hits give low values 1.05 | locus YLR258W, strain gsy2, hits give low values 0.986 | locus YLR262C, strain YPT6 (second series), hits give low values 1.01 | [10] 1.05 | locus YLR268W, strain sec22, hits give low values 0.987 | locus YLR320W, strain mms22, hits give low values 1.04 | locus YLR330W, strain CHS5, hits give low values 0.996 | locus YLR342W, strain FKS1 (second series), hits give low values 1.02 | locus YLR342W, strain FKS1, hits give low values 1.01 | locus YLR357W, strain rsc2, hits give low values 0.993 | locus YLR370C, strain arc18, hits give low values 1.01 | locus YLR371W, strain rom2, hits give low values 1 | locus YLR384C, strain iki3, hits give low values 1.02 | locus YLR418C, strain cdc73, hits give low values 0.994 | locus YML016C, strain PPZ1, hits give low values 0.997 | locus YML032C, strain rad52, hits give low values 1 | locus YML120C, strain ndi1, hits give low values 0.981 | locus YML124C, strain tub3, hits give low values 1.01 | locus YMR058W, strain fet3, hits give low values 1.03 | locus YMR078C, strain ctf18, hits give low values 1.01 | locus YMR125W, strain sto1, hits give low values 0.987 | locus YMR129W, hits give low values 1 | locus YMR205C, strain PFK2, hits give low values 1 | locus YMR223W, strain ubp8, hits give low values 1 | locus YMR231W, strain pep5, hits give low values 1.01 | locus YMR307W, strain GAS1, hits give low values 0.98 | locus YNL067W, strain RPL9B, hits give low values 1 | locus YNL071W, strain lat1, hits give low values 1.01 | locus YNL183C, strain NPR1, hits give low values 0.985 | locus YNL209W, strain ssb2, hits give low values 0.991 | locus YNL233W, strain BNI4, hits give low values 1.01 | locus YNL248C, strain rpa49, hits give low values 1.04 | locus YNL250W, strain rad50, hits give low values 1.03 | locus YNL271C, strain bni1, hits give low values 1 | locus YNL298W, strain CLA4, hits give low values 0.99 | locus YNL307C, strain MCK1, hits give low values 0.997 | locus YNL322C, strain KRE1 (second series), hits give low values 1.01 | [11] 0.985 | locus YNR049C, strain mso1, hits give low values 1.01 | locus YNR052C, strain pop2, hits give low values 0.999 | locus YOL012C, strain htz1 1.32 | locus YOL147C, strain pex11, hits give low values 1 | locus YOR001W, strain rrp6, hits give low values 1.07 | locus YOR061W, strain CKA2, hits give low values 1.01 | locus YOR069W, strain VPS5, hits give low values 1 | locus YOR070C, strain gyp1, hits give low values 1.03 | locus YOR080W, strain dia2, hits give low values 1.01 | locus YOR083W, strain WHI5, hits give low values 0.973 | locus YOR106W, strain vam3, hits give low values 0.991 | locus YOR136W, strain idh2, hits give low values 0.991 | locus YOR144C, strain elg1, hits give low values 0.996 | locus YOR184W, strain ser1, hits give low values 0.992 | locus YOR231W, strain MKK1, hits give low values 1.05 | locus YOR265W, strain rbl2, hits give low values 1 | locus YOR270C, strain vph1, hits give low values 1.06 | locus YOR290C, strain snf2, hits give low values 0.969 | locus YOR316C, strain cot1, hits give low values 0.999 | locus YPL051W, strain arl3, hits give low values 0.997 | [12] 1 | locus YPL078C, strain atp4, hits give low values 0.966 | locus YPL106C, strain sse1, hits give low values 1.01 | locus YPL240C, strain hsp82, hits give low values 1.01 | [13] 1 | locus YPL256C, strain CLN2, hits give low values 1.01 | locus YPR119W, strain clb2, hits give low values 0.998 | locus YPR141C, strain kar3, hits give low values 0.986 | locus YPR163C, strain tif3, hits give low values 0.999 | locus YPR167C, strain met16, hits give low values 1 | strain wtn01, hits give low values 0.987
